How the values were obtained:
Experiment in all cases: SPOT peptide array binding signal intensity (averaged, normalized) (arbitrary units (background-subtracted, floor 0; scale differs between SH3 domains)); higher = stronger binding of the SH3 domain to the peptide
AgAbp1 = molecular target: AgAbp1
In short: (§1)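 Binding signal is given in arbitrary units that differ between domains and is the normalized, background-subtracted spot intensity averaged across replicates. Each GST-SH3 fusion from one of four yeast species was made in E. coli BL21(DE3), purified on glutathione Sepharose and incubated at 10 μg/ml overnight at 4°C on cellulose-bound synthetic 15-mer peptides in which cysteines were replaced by serines. Detection used anti-GST antibody, an HRP anti-mouse secondary and luminol, followed by imaging and Genespotter quantification.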

AgBbc1 = molecular target: AgBbc1
In short: as §1

AgBem1-D1 = molecular target: AgBem1-D1
In short: as §1

AgBzz1-D1 = molecular target: AgBzz1-D1
In short: as §1

AgBzz1-D2 = molecular target: AgBzz1-D2
In short: as §1

AgCyk3 = molecular target: AgCyk3
In short: as §1

AgFus1 = molecular target: AgFus1
In short: as §1

AgHof1 = molecular target: AgHof1
In short: as §1

AgHse1 = molecular target: AgHse1
In short: as §1

AgLsb1 = molecular target: AgLsb1
In short: as §1

AgLsb4 = molecular target: AgLsb4
In short: as §1

AgMyo5 = molecular target: AgMyo5
In short: as §1

AgNbp2 = molecular target: AgNbp2
In short: as §1

AgRvs167 = molecular target: AgRvs167
In short: as §1

AgSho1 = molecular target: AgSho1
In short: as §1

AgSla1-D1-D2 = molecular target: AgSla1-D1-D2
In short: as §1

AgSla1-D3 = molecular target: AgSla1-D3
In short: as §1

CaAbp1-D1 = molecular target: CaAbp1-D1
In short: as §1

CaAbp1-D2 = molecular target: CaAbp1-D2
In short: as §1

CaBbc1 = molecular target: CaBbc1
In short: as §1

CaBem1-D1 = molecular target: CaBem1-D1
In short: as §1

CaBzz1-D1 = molecular target: CaBzz1-D1
In short: as §1

CaBzz1-D2 = molecular target: CaBzz1-D2
In short: as §1

CaCyk3 = molecular target: CaCyk3
In short: as §1

CaFus1 = molecular target: CaFus1
In short: as §1

CaHof1 = molecular target: CaHof1
In short: as §1

CaHse1 = molecular target: CaHse1
In short: as §1

CaLsb1 = molecular target: CaLsb1
In short: as §1

CaLsb4 = molecular target: CaLsb4
In short: as §1

CaMyo5 = molecular target: CaMyo5
In short: as §1

SpBzz1-D2 = molecular target: SpBzz1-D2
In short: as §1

SpCyk3 = molecular target: SpCyk3
In short: as §1

SpHof1 = molecular target: SpHof1
In short: as §1

SpHof1-2 = molecular target: SpHof1-2
In short: as §1

SpHof1-3 = molecular target: SpHof1-3
In short: as §1

SpHse1 = molecular target: SpHse1
In short: as §1

SpLsb1 = molecular target: SpLsb1
In short: as §1

SpLsb4 = molecular target: SpLsb4
In short: as §1

SpMyo1 = molecular target: SpMyo1
In short: as §1

SpNbp2 = molecular target: SpNbp2
In short: as §1

SpPex13 = molecular target: SpPex13
In short: as §1

SpRvs167 = molecular target: SpRvs167
In short: as §1

SpSla1-D1-D2 = molecular target: SpSla1-D1-D2
In short: as §1

SpSla1-D3 = molecular target: SpSla1-D3
In short: as §1

LKHGWKPLRPIKLIS
SPOT peptide array binding signal intensity (AgAbp1): 1400 | SPOT peptide array binding signal intensity (AgBbc1): 72.8 | SPOT peptide array binding signal intensity (AgBem1-D1): 12 | SPOT peptide array binding signal intensity (AgBzz1-D1): 31 | SPOT peptide array binding signal intensity (AgBzz1-D2): ≤ 0 | SPOT peptide array binding signal intensity (AgCyk3): ≤ 0 | SPOT peptide array binding signal intensity (AgFus1): 141 | SPOT peptide array binding signal intensity (AgHof1): 21.5 | SPOT peptide array binding signal intensity (AgHse1): 252 | SPOT peptide array binding signal intensity (AgLsb1): ≤ 0 | SPOT peptide array binding signal intensity (AgLsb4): ≤ 0 | SPOT peptide array binding signal intensity (AgMyo5): ≤ 0 | SPOT peptide array binding signal intensity (AgNbp2): 41 | SPOT peptide array binding signal intensity (AgRvs167): 5.33 | SPOT peptide array binding signal intensity (AgSho1): 32 | SPOT peptide array binding signal intensity (AgSla1-D1-D2): 206 | SPOT peptide array binding signal intensity (AgSla1-D3): 3.5 | SPOT peptide array binding signal intensity (CaAbp1-D1): 398 | SPOT peptide array binding signal intensity (CaAbp1-D2): 1860 | SPOT peptide array binding signal intensity (CaBbc1): 364 | SPOT peptide array binding signal intensity (CaBem1-D1): 23 | SPOT peptide array binding signal intensity (CaBzz1-D1): ≤ 0 | SPOT peptide array binding signal intensity (CaBzz1-D2): 46.5 | SPOT peptide array binding signal intensity (CaCyk3): 7 | SPOT peptide array binding signal intensity (CaFus1): 850 | SPOT peptide array binding signal intensity (CaHof1): ≤ 0 | SPOT peptide array binding signal intensity (CaHse1): 193 | SPOT peptide array binding signal intensity (CaLsb1): ≤ 0 | SPOT peptide array binding signal intensity (CaLsb4): 176 | SPOT peptide array binding signal intensity (CaMyo5): ≤ 0

MAMRPIPPLPTESEY
SPOT peptide array binding signal intensity (SpBzz1-D2): 17 | SPOT peptide array binding signal intensity (SpCyk3): 14 | SPOT peptide array binding signal intensity (SpHof1): 140 | SPOT peptide array binding signal intensity (SpHof1-2): 110 | SPOT peptide array binding signal intensity (SpHof1-3): 26.8 | SPOT peptide array binding signal intensity (SpHse1): 66 | SPOT peptide array binding signal intensity (SpLsb1): 67.8 | SPOT peptide array binding signal intensity (SpLsb4): 2610 | SPOT peptide array binding signal intensity (SpMyo1): 309 | SPOT peptide array binding signal intensity (SpNbp2): 42.5 | SPOT peptide array binding signal intensity (SpPex13): 72 | SPOT peptide array binding signal intensity (SpRvs167): 1130 | SPOT peptide array binding signal intensity (SpSla1-D1-D2): 2 | SPOT peptide array binding signal intensity (SpSla1-D3): 28

From the supplement of paper PMC4466140
